This is a sample that favours compounds with a hit; in the whole collection about 28% have one here.
CYP2C9 inhib: inhibitors of human CYP2C9 | P11712 | CYP2C9 Supersomes, luciferin-H conversion, luminescence | inhibition, % at 5 µM | actives 20% (n = 96,000) | AID 777;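 active means blocking of liver enzyme CYP2C9 beyond about 50% at 5 µM, limit read from the data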
CYP2C9 act: activators of human CYP2C9; recombinant CYP2C9, luciferin-H conversion, luminescence; stronger effect = higher value; factor 1 = untreated enzyme, 0 = blocked; activation factor at 5 µM; AID 1024; actives 1.4% (n = 96,000);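 active means activation factor of 2 or more for CYP2C9 at a 5 µM dose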;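 further: 0 = sulfaphenazole-blocked wells and 1 = vehicle-only wells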
CYP2C19 act: cytochrome P450 2C19 (human) activation | recombinant CYP2C19, luciferin-H EGE luminescence; stronger effect = higher value; 0 = fully inhibited enzyme, 1 = untreated enzyme | 96,000 tested, under 10 active | P33261 | activation factor at 5 µM;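 active means activation factor of at least 2 at 5 µM in the primary screen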;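 further: 0 = wells with 2.5 mM tranylcypromine and 1 = vehicle-only wells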
CYP2C19 inhib: blocks human cytochrome P450 2C19; CYP2C19 Supersomes, luciferin-H EGE luminescence, 30 min; inhibition, % at 5 µM; actives 21% (n = 96,000); AID 778;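 active means CYP2C19 inhibition above a set limit at 5 µM in the primary screen, cut at about 50% in these data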;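 further: plate controls were negative control wells for no effect and 2.5 mM tranylcypromine positive control for full effect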
PTK2B oligo ant: Pyk2 (human) oligomerization antagonism; Q293 cells, Pyk2 FERM NanoBiT luminescence; stronger effect = lower value; Q14289; z-score (the deposit names both 25 µM and 10 µM); actives 0.83% (n = 99,000);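 active means Z-score of -3 or lower, scaled per plate to the spread of control and sample wells; inactive means z-score above -3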;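 further: negative z-score means lost luminescence so less FERM oligomerization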
Numbers without * were called inactive.

CC1(C)Cc2c(C#N)c(N3CCN(C(=O)c4ccccc4)CC3)nc(-c3ccco3)c2CS1 was read as PTK2B oligo ant -0.5.
Screening CC(=O)OC1c2ccccc2C(=O)N1Cc1ccccc1Cl (stereo unspecified) returned CYP2C9 inhib -18, CYP2C9 act 1.2, CYP2C19 act 0 and CYP2C19 inhib 99*.
`Cc1ccc(S(=O)(=O)N2CCN(C(=O)COC(=O)c3cc(C)oc3C)CC2)cc1` gave CYP2C9 inhib 6, CYP2C9 act 0.9, CYP2C19 act 1, CYP2C19 inhib -3 and PTK2B oligo ant 0.69.
CCC(=O)N1CCc2cc(S(=O)(=O)CCC(=O)NCCc3ccc(OC)c(OC)c3)ccc21 was read as CYP2C9 inhib 55*, CYP2C9 act 0.4, CYP2C19 act 0.7, CYP2C19 inhib 28 and PTK2B oligo ant 0.7.
O=C1OCc2cc(NC(=O)C3CCCCC3)ccc21 was read as CYP2C9 inhib 19, CYP2C9 act 0.8, CYP2C19 act 0.8, CYP2C19 inhib 22 and PTK2B oligo ant -0.77.
COc1cc(-n2nc(C)c3c2OC(N)=C(C#N)C3c2ccccc2)c(Cl)c(Br)c1O (stereo unspecified) was read as CYP2C9 inhib 99*, CYP2C9 act 0, CYP2C19 act 0, CYP2C19 inhib 99* and PTK2B oligo ant -2.
Screening COC(=O)C1=C(C)Nc2ccc(C)cc2S1 returned CYP2C9 inhib 50, CYP2C9 act 0.5, CYP2C19 act 0.4 and CYP2C19 inhib 62*.
For CCOC(=O)/C(=N\Nc1cc(C(F)(F)F)ccc1Cl)N(CC)CC the results were CYP2C9 inhib 42, CYP2C9 act 0.6, CYP2C19 act 0.2, CYP2C19 inhib 80* and PTK2B oligo ant 0.34.
For NC(=O)c1nn(-c2ccccc2)c(=O)cc1O the results were CYP2C9 inhib -6, CYP2C9 act 1.1, CYP2C19 act 1.1, CYP2C19 inhib -8 and PTK2B oligo ant -0.12.
COc1ccccc1-n1cnc2cc(NCc3cccs3)ccc21 was read as CYP2C9 inhib -70, CYP2C9 act 1.7, CYP2C19 act 0.3, CYP2C19 inhib 70* and PTK2B oligo ant -1.4.
`Cc1ccc(OS(=O)(=O)c2ccccc2)c(/C=N/N=C2\NC(=O)C(C)S2)c1` (stereo unspecified) gave PTK2B oligo ant -1.3.
Screening CNC(=O)NC(=O)CSc1nc2ccccc2n1CCOC returned CYP2C9 inhib 19, CYP2C9 act 0.8, CYP2C19 act 0.9, CYP2C19 inhib 7 and PTK2B oligo ant -0.11.
For Nc1ncnc2nc(Sc3ccc(Cl)cc3)[nH]c12 the results were CYP2C9 inhib 27, CYP2C9 act 0.7, CYP2C19 act 0.8, CYP2C19 inhib 22 and PTK2B oligo ant 0.76.
`CCOC(=O)CSc1nc2c(sc3ccccc32)c(=O)n1CCCN1CCOCC1` gave CYP2C9 inhib 55*, CYP2C9 act 0.4, CYP2C19 act 0.7, CYP2C19 inhib 25 and PTK2B oligo ant -1.6.
For CCCOc1cccc(C(=O)Nc2cc(NC(=O)c3ccco3)ccc2OC)c1 the results were CYP2C9 inhib 42, CYP2C9 act 0.6, CYP2C19 act 0.3, CYP2C19 inhib 71* and PTK2B oligo ant -0.37.
`CCn1ncc(Br)c1C(=O)Nc1ccccc1C(=O)OC` gave PTK2B oligo ant 0.46.
`COc1ccc(-c2nn(CC(=O)N(C)C)c(=O)c3ccccc23)cc1` gave CYP2C9 inhib 11, CYP2C9 act 0.9, CYP2C19 act 0.9, CYP2C19 inhib 6 and PTK2B oligo ant 0.78.
For COc1ccc(OC)c(S(=O)(=O)N2CCC(C(=O)Nc3cc(C)ccc3C)CC2)c1 the results were CYP2C9 inhib -65, CYP2C9 act 1.6, CYP2C19 act 0.6, CYP2C19 inhib 39 and PTK2B oligo ant 0.17.
`CCN1CCN(C(=O)C2CCN(Cc3cc(Cl)ccc3O)CC2)CC1` gave CYP2C9 inhib 15, CYP2C9 act 0.9, CYP2C19 act 0.8, CYP2C19 inhib 17 and PTK2B oligo ant 0.28.
For CS(=O)(=O)Nc1ccc(C(=O)NCc2ccco2)cc1 the results were CYP2C9 inhib 4, CYP2C9 act 1, CYP2C19 act 1.1, CYP2C19 inhib -15 and PTK2B oligo ant 0.36.
For Cc1cc(C)c(S(=O)(=O)N(C)Cc2cnn(C)c2)c(C)c1 the results were CYP2C9 inhib -97, CYP2C9 act 2*, CYP2C19 act 0.1, CYP2C19 inhib 88* and PTK2B oligo ant -0.06.
Cc1ccc([N+](=O)[O-])cc1-c1[nH]c(-c2ccc(O)c(O)c2)nc1-c1ccccc1 was read as CYP2C9 inhib 88*, CYP2C9 act 0.1, CYP2C19 act 0.5, CYP2C19 inhib 52* and PTK2B oligo ant -0.27.
Cc1cccc(NCc2nc(SCC(N)=O)n[nH]2)c1 was read as CYP2C9 inhib 3, CYP2C9 act 1, CYP2C19 act 0.7, CYP2C19 inhib 30 and PTK2B oligo ant 2.2.
COC(=O)c1cc(OC)c(OC)cc1NC(=O)CSc1ccccc1 was read as CYP2C9 inhib 7, CYP2C9 act 0.9, CYP2C19 act 0.3, CYP2C19 inhib 65* and PTK2B oligo ant -0.69.
Cc1nn(-c2ccccc2)c(Cl)c1C1C(C#N)=C(N)Oc2n[nH]c(C)c21 (stereo unspecified) was read as CYP2C9 inhib 78*, CYP2C9 act 0.2, CYP2C19 act 0.2, CYP2C19 inhib 83* and PTK2B oligo ant 0.51.
For COc1ccccc1/C=C/C(=O)NC(=S)N(C)C1CCCCC1 the results were CYP2C9 inhib -164, CYP2C9 act 2.6*, CYP2C19 act 0.9, CYP2C19 inhib 14 and PTK2B oligo ant -0.63.
`O=C(CSc1nccn1-c1ncc(C(F)(F)F)cc1Cl)c1ccc(Br)cc1` gave CYP2C9 inhib 62*, CYP2C9 act 0.4, CYP2C19 act 0.1, CYP2C19 inhib 93* and PTK2B oligo ant 0.94.
`CCOc1cc2[nH]c(=O)n(CCC(=O)N3CCN(c4ccccc4OC)CC3)c(=O)c2cc1OCC` gave CYP2C9 inhib 67*, CYP2C9 act 0.3, CYP2C19 act 0.8, CYP2C19 inhib 20 and PTK2B oligo ant -0.15.
Screening CSc1nsc(NC(=O)Cc2ccccc2)n1 returned CYP2C9 inhib 30, CYP2C9 act 0.7, CYP2C19 act 0.3, CYP2C19 inhib 65* and PTK2B oligo ant 1.2.
`C=CCn1c(SCC(=O)/C(C#N)=C(\C)N)nnc1C1CCCCC1` gave CYP2C9 inhib -3, CYP2C9 act 1, CYP2C19 act 0.2, CYP2C19 inhib 78* and PTK2B oligo ant 0.02.
`Cc1ccc(N(CC(=O)Nc2ccc3c(c2)OCCO3)S(=O)(=O)c2c(C)noc2C)cc1` gave CYP2C9 inhib 24, CYP2C9 act 0.8, CYP2C19 act 1, CYP2C19 inhib -4 and PTK2B oligo ant -2.1.
COc1ccc(C(=O)O/N=C/c2c(C(F)(F)F)nn(C)c2SCc2ccccc2Cl)cc1 was read as CYP2C9 inhib 30, CYP2C9 act 0.7, CYP2C19 act 0.8, CYP2C19 inhib 17 and PTK2B oligo ant -0.95.
